Screens deposited in PubChem by several laboratories.
An excerpt weighted towards active compounds, which were near 3.1% of everything screened.
Beta cell apopt = inhibitors of cytokine-induced beta cell apoptosis, primary screen, luminescence; INS-1E cytokine-induced death, ATP luminescence, 48 h; percent of positive-control rescue, neutral wells zero; protection from apoptosis, % (no concentration beside the values); 0.8% of 300,000 active;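 active = Every replicate reaches about 75%, or at least half do and their mean reaches it too, limit read from the data; inconclusive = At least half of replicates reach the limit but their mean does not; inactive = Under half of replicates reach the limit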;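 note: higher means more ATP so stronger rescue from cytokine killing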
PP1 inh = PP1-alpha phosphatase inhibitors, primary screen, counter-screen for PP5 inhibitor project, biochemical, fluorescence, OMFP substrate, single point; Serine/threonine-protein phosphatase PP1-alpha catalytic subunit (Homo sapiens), P62136; purified PP1alpha; inhibition, % at 6.7 µM; 0.9% of 320,000 active; AID 2235, 2010;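 active = inhibition above the mean inhibition of all tested compounds plus 3 SD, computed separately for each screening campaign, cut at about 15% in these data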
CSC inhib = cancer stem cell viability inhibitors, primary screen, luminescence | 1.1% of 300,000 active | AID 2717, 2010 | cancer stem cell-like cells viability | inhibition, % at 7.5 µM; in the data active = inhibition above about 75%; inconclusive = no clear call, values can overlap the other calls; tested in HMLE shEcad cells
PP5 primary = PP5 phosphatase inhibitors, primary screen, biochemical, fluorescence; Serine/threonine-protein phosphatase 5 (Homo sapiens), P53041; purified PP5c, OMFP substrate fluorescence; inhibition, % at 6.7 µM; 0.18% of 320,000 active; AID 1987, 2009;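 active = inhibition above the campaign's mean inhibition across all tested compounds plus 3 SD, cut at about 9.5% in these data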
Target sequence (P53041 whole entry, looked up): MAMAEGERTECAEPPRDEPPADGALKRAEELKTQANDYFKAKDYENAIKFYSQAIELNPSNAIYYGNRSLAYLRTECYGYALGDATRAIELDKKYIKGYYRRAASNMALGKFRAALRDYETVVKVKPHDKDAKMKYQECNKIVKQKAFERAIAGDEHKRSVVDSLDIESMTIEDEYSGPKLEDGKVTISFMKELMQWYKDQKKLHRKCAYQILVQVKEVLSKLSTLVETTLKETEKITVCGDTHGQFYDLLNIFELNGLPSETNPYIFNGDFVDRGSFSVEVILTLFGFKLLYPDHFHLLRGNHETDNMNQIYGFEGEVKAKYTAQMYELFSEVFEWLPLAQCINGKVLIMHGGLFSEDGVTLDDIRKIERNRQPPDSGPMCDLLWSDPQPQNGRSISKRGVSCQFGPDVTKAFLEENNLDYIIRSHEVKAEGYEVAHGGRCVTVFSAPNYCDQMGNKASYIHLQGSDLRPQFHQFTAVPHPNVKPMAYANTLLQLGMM
SKKanGAS inh = S. pyogenes SKKanGAS growth inhibitors in kanamycin, primary screen, streptokinase expression inhibitor project, SKKanGAS strain, BacTiter-Glo luminescence; inhibition, % at 7.5 µM; 6 h; 1.3% of 300,000 active;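 active = mean replicate score, as percent of positive control median, at least 50; inconclusive = mean below 50 but one replicate at or above 50; inactive = mean and every replicate below 50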;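 note: strain carries kanamycin resistance gene driven by streptokinase promoter and grows in 40 µg/ml kanamycin; loss of luminescence reflects streptokinase promoter inhibition or plain growth inhibition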
Hits are given with their value; i = inactive; ? = inconclusive; nt = no result given.

SMILES | Beta cell apopt | PP1 inh | CSC inhib | PP5 primary | SKKanGAS inh
CCOc1ccc(-n2c(SCC(=O)Nc3ccccc3CC)nc3n[nH]c(C)c3c2=N)cc1 | i | i | i | i | i
N#C/C(N=Nc1ccccc1O)=N\Nc1ccccc1O | 115 | i | i | i | i
Cc1ccc(Cn2ccc(=O)c(OCc3c(Cl)cccc3Cl)c2C)cc1 | i | i | i | i | 70
COCCN(C(=O)COC(=O)C1CCC(C(C)(C)C)CC1)c1c(N)n(Cc2ccccc2)c(=O)[nH]c1=O (stereo not given) | 106 | i | i | i | i
COc1ccccc1C(=O)NNC(=O)C(=O)Nc1ccc(C)c(Cl)c1 | i | i | nt | i | 98
C=CCSc1nsc(NC(=O)Nc2ccc(F)cc2)n1 | 111 | i | 101 | i | 75
Cc1ccsc1-c1nc(CN(C)C(C2CC2)C2CC2)c(C)o1 | i | i | i | i | i
Cc1nn2c(SCC(=O)c3cccs3)cc(C(C)(C)C)nc2c1-c1ccccc1 | i | i | i | i | i
O=C(NCCc1c[nH]c2ccccc12)C(=O)c1c[nH]c2ccccc12 | nt | i | 112 | i | i
ClCc1nc2ccccc2n1Cc1ccccc1 | i | i | i | i | i
CC(=O)Nc1sc(C)c(C)c1C(=O)OCC(=O)N(CC(C)C)c1c(N)n(Cc2ccccc2)c(=O)[nH]c1=O | i | i | 81 | i | i
COc1ccc(NC(=O)C2CC3CCC2C3)c(OC)c1 (stereo not given) | nt | i | nt | i | i
O=C(Nc1cccc(-c2nc3ccccc3[nH]2)c1)c1cccc(NC(=O)c2ccco2)c1 | i | 16 | 99 | i | i
CC1=C(C(=O)OCC2CCCO2)C(c2ccc(Cl)cc2)NC(=O)N1 (stereo not given) | i | i | i | i | i
CCC1CCCCN1C(=O)c1ccc(OC2CCN(C(=O)C3CC3)CC2)cc1 (stereo not given) | i | i | i | i | i
COC(=O)Cn1cc(/C=C(/C#N)C(=O)N2CCOCC2)c2ccccc21 | i | i | i | i | i
Cc1ccc(NC(=S)NCCC(c2ccccc2)c2ccccc2)c(C)c1 | i | i | i | i | 66
CCS(=O)(=O)c1nc(S(=O)(=O)c2ccc(C)cc2)c(NCCN2CCOCC2)s1 | i | i | i | i | 54
O=C(NC(=S)NNC(=O)c1cccs1)c1ccccc1 | i | i | i | i | 86
COc1ccc(OC)c(-c2cc(C3CCN(c4ncccc4[N+](=O)[O-])CC3)[nH]n2)c1 | i | i | nt | i | 57
OCCC#Cc1c(-c2ccsc2)sc2ccccc12 | nt | i | i | i | i
CCCCCc1ccc(OCCC[n+]2ccccc2)c(CCCCC)c1 | 113 | i | i | i | i
Cc1ccc2nc(N/N=C\c3ccc([N+](=O)[O-])o3)nc(-c3ccccc3)c2c1 | nt | i | i | i | 100
COc1ccc(C(=O)NC(=S)NNC(=O)c2cnccn2)cc1OC | 81.7 | i | i | i | i
CC1CC(C)CN(C(=O)C2CCN(S(=O)(=O)c3ccc4c(c3)CC(C)N4C(=O)C3CC3)CC2)C1 (stereo not given) | i | i | i | i | i
SMILES | Beta cell apopt | PP1 inh | CSC inhib | PP5 primary | SKKanGAS inh
Cc1cccc(/C=N\NC(=O)c2ccc(Cl)cc2)c1O | 96 | i | i | i | 93
CCCC(=O)Nc1ccc(C(=O)NNC(=S)NC(=O)c2cccs2)cc1 | nt | i | i | i | i
CCOC(=O)Cc1c(C)nc2c(-c3cccc(Br)c3)c[nH]n2c1=O | i | i | i | i | 95
CC(C)Cn1c2c(c(O)c(C(=O)Nc3ncccc3O)c1=O)CCCC2 | i | i | i | i | 89
CS(=O)(=O)Nc1ccc(C(=O)Nc2ccc3ccccc3c2)cc1 | i | i | i | i | i
O=C(O)CCC(=O)N1N=C(c2cccs2)CC1c1cn(-c2ccccc2)nc1-c1ccccc1 (stereo not given) | i | i | i | i | i
Cc1cc(Oc2cnn(C(C)(C)C)c(=O)c2Cl)cc(C(C)C)c1 | i | i | i | i | 59.0
Nc1nc(N(Cc2ccccc2)Cc2ccccc2)nc(C(F)(F)F)n1 | i | i | nt | i | nt
CCOC(=O)C(=Cc1ccc(OCc2ccc([N+](=O)[O-])cc2)c(OC)c1)C(=O)OCC | i | i | 116 | i | i
CCc1ccc(C(=O)NCc2cnn(C)c2)s1 | i | i | i | i | i
Cc1cc2nc(NCCCO)n(CC(=O)c3cc(C(C)(C)C)c(O)c(C(C)(C)C)c3)c2cc1C | 98.4 | i | 75.1 | i | nt
CCOCc1cc(CN2CCC(CCC(=O)NC3CC3)CC2)ccc1OC | nt | i | i | i | i
O=C(NCc1ccccn1)c1cccc(NS(=O)(=O)c2ccccc2F)c1 | i | i | i | i | i
N#Cc1c(-c2ccccc2)cc(-c2ccccc2)nc1SCCC(=O)O | i | i | 75 | i | i
COC(=O)c1ccc(C(=O)OC)c(NC(=O)CN(C)Cc2ccccc2)c1 | i | i | i | i | i
O=C(Nc1cc(S(=O)(=O)N2CCOCC2)ccc1N1CCOCC1)c1ccc(Cl)nc1 | i | i | i | i | i
N=C1S/C(=C\c2ccc(-c3cccc(Cl)c3)o2)C(=O)N1c1nccs1 | i | i | i | i | 131
COC(=O)c1c(N2C(=O)CC(Sc3ccccc3C(=O)O)C2=O)sc2c1CCCC2 (stereo not given) | nt | i | i | i | i
CCc1ccccc1OCC(=O)OCC(=O)Nc1cc(C)on1 | i | 17 | nt | i | nt
O=C1/C(=C\c2cc(Br)cc(Br)c2O)SC(=S)N1Cc1ccccc1 | i | i | 78 | i | 79
O=C(NCCc1ccc(Cl)cc1)C(=O)c1c[nH]c2ccccc12 | i | i | i | i | i
O=C(NCC1CCOCC1)c1ccc2nc(Cc3cccc(Cl)c3)oc2c1 | i | i | i | i | i
O=C(Nc1cccnc1)c1cccs1 | 89 | i | i | i | i
CCC(C)COC(=O)C(C#N)c1nc2ccccc2nc1N1CCCCC1 (stereo not given) | i | i | i | i | 53
CC(=O)c1cccc(Nc2ncnc3ccc(Br)cc23)c1 | i | i | i | i | i
COCCN(CCOC)S(=O)(=O)c1ccc(C(=O)Nc2nnc(CSC)o2)cc1 | i | i | i | i | i
CN(C)CCN(Cc1ccco1)C(=O)c1cc2c(Cl)nc3ccccc3c2s1 | i | i | i | i | i
Cc1ccsc1/C=N/NC(=O)Cc1ccc(Cl)cc1 | i | i | i | i | i
COc1cccc(-c2ccc(NC(=O)C3CCCN(Cc4cnn(C(C)C)c4)C3)cc2)c1 (stereo not given) | i | i | i | i | i
S=C(NCCc1ccccc1)N/N=C/c1ccc(Cl)cc1 | i | i | i | i | 65
